The list is not random: actives were taken first. Their share in the collection is about 3.1%.
DENV2 CPE: inhibitors of DENV2 cytopathic effect, primary screen, cell-based, plate reader, single concentration. AID 651640, 2012. CPE inhibition, % at 9.99 µM. DENV2-infected cells, cytopathic effect rescue. 350,000 compounds, 1.7% hits; in the data active = CPE inhibition above about 20%, passing the limit was not always enough; inconclusive = no clear call, values can overlap the other calls; tested in BHK-21 cells;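 note: 0% = median of neutral control wells and 100% = median of positive control wells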
dFosB act: activators of delta FosB homodimer, primary screen, biochemical, fluorescence polarization, TAMRA-CDK5 oligo, single point; purified delta FosB; percent of positive-control signal above neutral wells; 340,000 compounds, 0.99% hits; Protein FosB (Mus musculus), P13346; activation, % at 25 µM; AID 493131, 2011;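 active = mean activation above about 17%, with every replicate also reaching it, limit read from the data, passing the limit was not always enough; inconclusive = only one of the two conditions met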
RAD54 branch: inhibitors of human RAD54 branch migration, primary screen, biochemical, fluorescence, single point. DNA repair and recombination protein RAD54-like (Homo sapiens), Q92698. RAD54 Holliday junction branch migration, FAM/BHQ fluorescence. inhibition, % at 10.4 µM. 360,000 compounds, 0.14% hits. AID 602329, 2012;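 active = mean normalized replicate activity at least 40 and at least half of replicates scoring 40 or more; inconclusive = only one of the two criteria met; inactive = mean below 40 and under half of replicates reaching 40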;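 note: 0% = median of neutral control wells and 100% = median of positive control wells; inhibitors cause a drop in the FAM fluorescence signal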
AF4-AF9 inh: inhibitors of AF4 peptide binding to AF9, primary screen, biochemical, AlphaScreen, biotin-AF4 peptide, FLAG-AF9, single point. AID 651704, 2012. 350,000 compounds, 0.47% hits. Protein AF-9 (Homo sapiens), P42568. inhibition, % at 10 µM;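 active = every replicate reaching a set inhibition limit, whatever the replicate mean, cut at about 25% in these data; inconclusive = mean inhibition reaches that limit but some replicates miss it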;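 note: 0% = plate neutral control median and 100% = total signal loss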
Target sequence (P42568 whole entry, looked up): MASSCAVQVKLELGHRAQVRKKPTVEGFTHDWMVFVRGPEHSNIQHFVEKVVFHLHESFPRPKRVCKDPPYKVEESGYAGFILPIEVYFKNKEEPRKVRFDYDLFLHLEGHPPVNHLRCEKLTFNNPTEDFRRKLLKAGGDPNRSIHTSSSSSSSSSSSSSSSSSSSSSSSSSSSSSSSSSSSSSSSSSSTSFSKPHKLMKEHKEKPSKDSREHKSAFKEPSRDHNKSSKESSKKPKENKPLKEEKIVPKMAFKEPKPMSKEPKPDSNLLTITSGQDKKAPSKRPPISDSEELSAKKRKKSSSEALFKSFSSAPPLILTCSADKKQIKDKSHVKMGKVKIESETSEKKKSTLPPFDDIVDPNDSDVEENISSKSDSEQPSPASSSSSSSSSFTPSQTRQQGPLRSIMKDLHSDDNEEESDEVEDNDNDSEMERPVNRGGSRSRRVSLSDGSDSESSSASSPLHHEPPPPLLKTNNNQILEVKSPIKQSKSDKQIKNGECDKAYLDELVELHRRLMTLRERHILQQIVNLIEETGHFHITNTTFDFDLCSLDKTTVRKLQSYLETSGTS
RAD52 inh: RAD52 DNA annealing inhibitors, primary screen, biochemical, FRET, single point, set 2; AID 651710, 2012; inhibition, % at 18.7 µM; 360,000 compounds, 0.46% hits; recombinant RAD52 DNA annealing, FRET fluorescence;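 active = every replicate showing at least 50% inhibition; inconclusive = mean inhibition at least 50% but not in every replicate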
INS-1E GSIS act: GLuc luminescence reporter in INS-1E cells, primary screen for activators of glucose-dependent secretion of insulin | 370,000 compounds, 0.61% hits | activation, % at 16.6 µM | INS-1E GLuc reporter insulin secretion, 2-3 h;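 active = lowest replicate activation of at least 40%, so every replicate reaches that level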;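 note: 0% = median of neutral control wells and 100% = median of IBMX positive control wells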
Numbers without * were called inactive; ? = inconclusive; . = no result shown.

SMILES	DENV2 CPE	dFosB act	RAD54 branch	AF4-AF9 inh	RAD52 inh	INS-1E GSIS act
COC(=O)C1=C(C)N(Cc2ccc(Cl)cc2)C(=S)NC1c1cccc(Br)c1 (stereo unspecified)	-10	.	.	.	-1	-41
COc1cccc(CNC(=O)C[C@@H]2CC[C@H](NC(C)=O)[C@H](CO)O2)c1	0	.	-5	1	12	-2
O=C1COCCOCCOCCOCC(=O)NCCN1	26*	-2	1	-1	9	15
Cc1ccccc1-c1ccc([C@@H]2[C@H]3CN(S(=O)(=O)c4cn(C)cn4)CCCCN3[C@H]2CO)cc1	-9	.	-3	1	-42	-5
COC(=O)[C@]1(Sc2ccc(OC)cc2)CC(=O)N[C@@H]1c1ccccc1	72*	.	.	-2	-25	3
CC(C)(C)Nc1nc(SCc2ccccc2)nc(N2CCOCC2)n1	.	-5	-5	.	.	.
CC(C)NC(=O)N(C)C[C@@H]1Oc2ncc(-c3ccccc3F)cc2C(=O)N([C@@H](C)CO)C[C@H]1C	23*	.	0	-6	4	1
COCC(=O)Nc1ccc2c(c1)[C@@H]1C[C@@H](CC(=O)N3CCCCC3)O[C@@H](CO)[C@@H]1O2	4	.	-21	.	.	-4
N#C[C@H]1[C@@H](c2ccc(/C=C/c3ccccc3)cc2)[C@@H](CO)N1C(=O)C1CCCC1	5	.	5	-1	5	-5
CCOC(=O)[C@]12CCCC=C1N(Cc1ccc3c(c1)OCO3)C(=O)[C@H](CC(=O)NCCCCc1ccccc1)C2	50*	.	.	1	-15	.
CCC(=O)N(C)C[C@@H]1Oc2cc(C#Cc3ccccc3)ccc2S(=O)(=O)N([C@H](C)CO)C[C@@H]1C	-2	.	5	4	-11	-17
CCN1[C@H](C(=O)N(C)C)[C@@H](CO)[C@@H]2Cn3c(ccc(/C=C/c4ccccc4)c3=O)[C@@H]21	20	.	6	-1	-7	3
CC1CCCCN1CC(=O)Nc1ccc(Oc2ccccc2)cc1 (stereo unspecified)	.	0	-8	.	.	.
Cc1cnc(NC(=O)C2CC(=O)N(c3cccc(Cl)c3)C2)s1 (stereo unspecified)	33*	2	4	-2	2	4
COc1ccc(Cl)cc1C(=O)NCCN(C)C	.	-4	7	.	.	.
CO[C@@H]1CN(C)C(=O)c2cc(NS(C)(=O)=O)ccc2OC[C@@H](C)N(C(=O)C2CC2)C[C@H]1C	5	.	13	-2	-3	2
COc1ccc2c3c([nH]c2c1)[C@H](CO)N(C(=O)Nc1ccc(F)cc1)CC31CN(C(=O)c2ccccn2)C1	12	.	.	-2	8	-12
COc1cccc2sc(N(CCN(C)C)C(=O)/C=C/c3cccs3)nc12	-2	-6	.	-1	2	-13
Cc1ccccc1NC(=O)Cc1nc(COC(=O)c2cc(Br)ccc2O)cs1	-1	?	17	-1	-25	18
Cc1ccccc1C1c2[nH]c3ccccc3c2C[C@H]2C(=O)N(C3CCN(Cc4ccccc4)CC3)CC(=O)N12 (stereo partly specified)	4	76*	-16	3	49	-9
C[C@@H]1CN([C@@H](C)CO)C(=O)c2cc(NS(C)(=O)=O)ccc2O[C@@H](C)CCCCO[C@@H]1CN(C)S(=O)(=O)c1ccc(Cl)cc1	20*	.	2	-1	-4	9
COc1ccc(S(=O)(=O)N2CCCCC2)cc1NC(=O)C1CCCO1 (stereo unspecified)	9	-2	.	-2	6	-5
O=C(C1CCC1)N1C[C@@H]2[C@H](c3ccccc31)[C@H](CO)N2C(=O)Nc1cccc(F)c1	15	.	-7	35*	-7	-3
C[C@@H]1CCCCO[C@@H](CN(C)C(=O)CCC(F)(F)F)[C@H](C)CN([C@H](C)CO)C(=O)c2cc(NC(=O)c3ccncc3)ccc2O1	21*	.	.	-2	15	-2
COc1ccc(/C(C)=N/Nc2ccc(C(=O)O)cc2)cc1OC	.	-7	2	.	.	63*
SMILES	DENV2 CPE	dFosB act	RAD54 branch	AF4-AF9 inh	RAD52 inh	INS-1E GSIS act
COc1ccc(CN(C)C[C@@H]2OCCCC[C@H](C)Oc3ccc(NS(=O)(=O)c4ccc(Cl)cc4)cc3C(=O)N([C@H](C)CO)C[C@H]2C)cc1	3	.	2	6	57*	-29
Cc1ccccc1Nc1c(-c2ccccn2)nc2c(C)cccn12	-4	-15	3	34*	0	11
O=[N+]([O-])c1ccc(O)c(/C=N/n2cnc3ccccc32)c1	70*	-5	6	-1	-14	-18
COc1ccc(-c2nc3cnccn3c2Nc2ccc3c(c2)OCO3)cc1	0	-2	1	28*	-12	-15
COCc1cc(C)nc(Nc2ccccc2C)c1C#N	-2	0	.	2	14	.
COC(=O)[C@H]1[C@H](CO)[C@H]2Cn3c(ccc(-c4ccccc4F)c3=O)[C@H]2N1Cc1ccccc1	-5	.	-24	0	1	7
C[C@H](CO)N1C[C@H](C)[C@@H](CN(C)Cc2ccncc2)Oc2ncc(C#Cc3ccccn3)cc2C1=O	6	.	-10	-2	-98	7
COc1ccccc1-c1cnc2c(c1)C(=O)N([C@H](C)CO)C[C@@H](C)[C@H](CN(C)Cc1cccnc1)O2	26*	.	4	-2	17	-14
CSCCC(NC(=O)COc1ccccc1)C(=O)OCCOc1ccc(C)cc1 (stereo unspecified)	27*	-12	3	3	-8	-20
CCCN1C[C@H](C)[C@@H](OC)CN(C)C(=O)c2cc(NC(=O)c3ccc(F)cc3)ccc2OC[C@H]1C	47*	.	-2	1	10	4
COC(=O)C[C@@H]1CC[C@H]2[C@@H](COC[C@@H](O)CN2CCC(F)(F)F)O1	5	.	-9	.	.	8
C[C@@H]1CCCCO[C@@H](CN(C)Cc2ccc(C(=O)O)cc2)[C@H](C)CN([C@@H](C)CO)C(=O)c2cc(NC(=O)CCCN(C)C)ccc2O1	38*	.	-3	0	5	23
COc1cccc(NC(=O)N(C)C[C@@H]2OCc3ccccc3-c3c(n(C)c4ccccc34)C(=O)N([C@H](C)CO)C[C@H]2C)c1	-1	.	1	4	11	-9
